Screening data as filed in PubChem.
An excerpt weighted towards active compounds, which were near 2.3% of everything screened.
Bcl-xL primary – Bcl-xL (human) inhibition; GST-Bcl-xL / FITC-Bim BH3 peptide fluorescence polarization; inhibition, % at 10.9 µM; 320,000 tested, 0.7% active;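 active = inhibition above the mean of all tested compounds plus 3 SD, cutoff set per campaign, cut at about 30% in these data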;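 note: inhibitors lower millipolarization by displacing the labeled peptide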
Target sequence (Q07817 whole entry, looked up): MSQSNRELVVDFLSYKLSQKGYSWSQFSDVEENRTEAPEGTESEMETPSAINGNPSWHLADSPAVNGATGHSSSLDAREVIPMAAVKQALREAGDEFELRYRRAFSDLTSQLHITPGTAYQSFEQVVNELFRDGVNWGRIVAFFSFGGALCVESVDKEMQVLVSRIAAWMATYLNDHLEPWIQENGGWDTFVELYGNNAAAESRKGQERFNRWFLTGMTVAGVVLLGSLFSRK
Mcl1 Bid PPI – disrupts binding of human Mcl-1 to Bid peptide | inhibition, % at 21.7 µM | TR-FRET Mcl-1/Bid-Dy647 peptide binding, 1536-well | Q07820 | 220,000 tested, 0.97% active;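 active = compounds that cut the binding signal by more than half at the single screening dose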;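 note: His-tagged Mcl-1 with europium anti-His antibody binding Bid BH3 peptide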
MCL1-BIM inh – disrupts human MCL1 binding to BIM-BH3 peptide. 320,000 tested, 0.68% active. GST-MCL1 / FITC-Bim-BH3 fluorescence polarization. inhibition, % at 10.9 µM. Q07820;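 active = inhibition above the mean inhibition of all tested compounds plus 3 SD, set per campaign, cut at about 40% in these data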;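 note: higher means more loss of mP so more displacement of Bim peptide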
Bim-Mcl-1 – human Bim-Mcl-1 interaction inhibition. Q07820. Bead-based flow cytometry, Bim peptide-Mcl-1 binding. inhibition, % at 10 µM. 190,000 tested, 0.1% active. AID 1009; in the data active = inhibition above about 40%
Mcl1 Noxa PPI – Mcl-1/Noxa interaction inhibition; Q07820; TR-FRET Mcl-1/Noxa peptide binding, 2 h; inhibition, % at 21.7 µM; 220,000 tested, 1.5% active; AID 1022;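 active = compounds that cut the protein-peptide binding signal by more than 50% relative to plate controls in a single-dose test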;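 note: His-tagged Mcl-1 with rhodamine Noxa BH3 peptide and terbium anti-His antibody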
GLD-1 TGE inh – GLD-1-TGE RNA interaction inhibition (C. elegans) | purified GLD-1 + fluorescein TGE RNA, fluorescence polarization | inhibition, % at 5.96 µM | 320,000 tested, 0.44% active;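 active = percent inhibition above a per-plate cutoff, the plate mean of test compounds plus 3 SD, cut at about 30% in these data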
Target sequence (Q17339 whole entry, looked up): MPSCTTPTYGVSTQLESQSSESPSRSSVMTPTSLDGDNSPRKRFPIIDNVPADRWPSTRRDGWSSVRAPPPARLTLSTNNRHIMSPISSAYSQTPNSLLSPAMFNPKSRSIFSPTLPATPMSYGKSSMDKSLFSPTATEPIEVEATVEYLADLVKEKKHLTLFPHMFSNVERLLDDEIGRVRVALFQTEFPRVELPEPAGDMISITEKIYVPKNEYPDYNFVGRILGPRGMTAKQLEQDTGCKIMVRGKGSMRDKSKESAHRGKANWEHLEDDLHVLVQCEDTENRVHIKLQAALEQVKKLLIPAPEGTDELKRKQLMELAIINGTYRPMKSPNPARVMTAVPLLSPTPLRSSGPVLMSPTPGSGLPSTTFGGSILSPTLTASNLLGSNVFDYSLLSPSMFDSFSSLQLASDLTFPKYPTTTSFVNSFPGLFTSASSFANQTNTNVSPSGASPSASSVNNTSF
BCLXL inh confirm – Bcl-xL (human) inhibition, MCL1 counter-screen confirmation. shares compounds with MCL1-BIM inh. GST-Bcl-xL / FITC-Bim BH3 peptide FP binding. inhibition, % at 10.9 µM. 1,700 tested, 54% active;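 active = inhibition above a cutoff equal to the mean inhibition of all tested compounds plus 3 SD, cut at about 30% in these data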
MCL1 BIM confirm – confirmation of human MCL1 and BIM-BH3 interaction inhibitors. shares compounds with MCL1-BIM inh. GST-MCL1 / FITC-Bim-BH3 fluorescence polarization. inhibition, % at 10.9 µM. 1,700 tested, 61% active;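 active = inhibition above the average of all tested compounds plus 3 SD, cut at about 40% in these data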
Of the large screens only hits and unclear results are named; the others gave an inactive call (follow-up assays come after a bar, where shown).

COCCNC(=O)c1cc2nc3c(c(C(F)(F)F)n2n1)CCc1ccccc1-3	MCL1-BIM inh 49 | BCLXL inh confirm inactive | MCL1 BIM confirm inactive
COc1cccc(NC(=O)COC(=O)CC2CC3CCC2C3)c1 (stereo unspecified)	none (no result: Bcl-xL primary, Mcl1 Bid PPI, MCL1-BIM inh, Bim-Mcl-1, Mcl1 Noxa PPI)
CCCS(=O)(=O)c1cn2cccc(N)c2c1S(=O)(=O)CCC	Bcl-xL primary 98, MCL1-BIM inh 102, GLD-1 TGE inh 86 | BCLXL inh confirm inactive | MCL1 BIM confirm inactive
COCCCn1c(=O)/c(=C\c2ccccc2OC(F)F)s/c1=C(/C#N)C(=O)N1CCOCC1	MCL1-BIM inh active | BCLXL inh confirm inactive | MCL1 BIM confirm inactive
CN(CCc1ccccn1)C1CCCN(S(=O)(=O)c2ccc(F)c(Cl)c2)C1 (stereo unspecified)	none (no result: Mcl1 Bid PPI, Bim-Mcl-1, Mcl1 Noxa PPI)
N#CC1=C(N)C(C#N)(C#N)C(c2ccc[nH]2)C2CCCC=C12 (stereo unspecified)	Bcl-xL primary 67, MCL1-BIM inh 72, GLD-1 TGE inh 77 | BCLXL inh confirm 39 | MCL1 BIM confirm inactive
CNc1c(NS(=O)(=O)c2ccc(C3CCCCC3)cc2)c(=O)oc2ccccc12	none (no result: Mcl1 Bid PPI, Bim-Mcl-1, Mcl1 Noxa PPI)
CC1(OC(=O)C2CCCC2)C(=O)C=C2C=C(c3ccsc3)N(CCN3CCOCC3)C=C2C1=O (stereo unspecified)	none (no result: Bcl-xL primary, MCL1-BIM inh, Bim-Mcl-1, GLD-1 TGE inh)
N#C/C(=C\c1cc(O)c(O)c(O)c1)C(N)=O	MCL1-BIM inh 53 (no result: Bim-Mcl-1) | BCLXL inh confirm inactive | MCL1 BIM confirm inactive
Oc1cc(O)c2c(c1)O[C@H](c1ccc(O)c(O)c1)[C@@H](O)C2	none (no result: Bim-Mcl-1)
C=CCN1C=C2C(=O)C(C)(OC(=O)C3CCCC3)C(=O)C(c3ccccc3)=C2C=C1CCCC(=O)OC (stereo unspecified)	none (no result: Bim-Mcl-1)
O=C(CSc1nnc(-c2ccco2)c(-c2ccco2)n1)c1ccccc1	MCL1-BIM inh 43.3, Mcl1 Noxa PPI 96.4 | BCLXL inh confirm 43.1 | MCL1 BIM confirm 77.6
Cc1nc2nc[nH]n2c(=O)c1NS(=O)(=O)c1ccc(F)cc1	none
CCOc1ccccc1CNC(=O)C1CCN(C(=O)N2CC(C)Oc3ccc(C)cc32)CC1 (stereo unspecified)	none (no result: Mcl1 Bid PPI, Bim-Mcl-1, Mcl1 Noxa PPI)
Cc1cc(C)n(S(=O)(=O)c2ccc(C(C)(C)C)cc2)n1	none
CC(C)(C)NC(=O)NC(=O)CN1CCCCCCC1	none
Cc1cc(SCC(=O)N/N=C/c2ccc(O)c(O)c2)nc2ccccc12	MCL1-BIM inh 49 (no result: Mcl1 Bid PPI, Bim-Mcl-1, Mcl1 Noxa PPI) | BCLXL inh confirm 47 | MCL1 BIM confirm 74
O=C(N/N=C/c1ccc(F)cc1)c1cc(-c2ccco2)nc2ccccc12	Mcl1 Bid PPI 98.0, MCL1-BIM inh 64.1, Mcl1 Noxa PPI 104.4 | BCLXL inh confirm 32.9 | MCL1 BIM confirm 80.1
COc1ccc(NS(=O)(=O)c2ccc(F)c(Cl)c2)cn1	Bcl-xL primary 103, MCL1-BIM inh 124, GLD-1 TGE inh 99 (no result: Mcl1 Bid PPI, Bim-Mcl-1, Mcl1 Noxa PPI) | BCLXL inh confirm 49 | MCL1 BIM confirm 57
CN1CC=C2C(C#N)=C(N)C(C#N)(C#N)[C@H](c3cccc(Cl)c3)C2C1 (stereo partly specified)	Bcl-xL primary 104.4, MCL1-BIM inh 115.5, GLD-1 TGE inh 78.8 | BCLXL inh confirm 31.1 | MCL1 BIM confirm inactive
O=C(c1ccccc1)c1c2c(cc3sc4ccccc4[n+]13)-c1cccc3cccc-2c13	Bcl-xL primary 95, MCL1-BIM inh 116, GLD-1 TGE inh 55 | BCLXL inh confirm 62 | MCL1 BIM confirm 71
COc1cccc(C2=CC(c3ccc(C)cc3)n3ncnc3N2)c1 (stereo unspecified)	Bcl-xL primary 55, MCL1-BIM inh 60, GLD-1 TGE inh 57 | BCLXL inh confirm inactive | MCL1 BIM confirm 42
CCOc1ccc(NC(=O)CN(C)C(=O)Cc2ccsc2)cc1OCC	none (no result: Mcl1 Bid PPI, Bim-Mcl-1, Mcl1 Noxa PPI)
Cn1c2ccccc2c2cc(/C=N/NC(=O)c3cc(O)ccc3O)ccc21	Bcl-xL primary 32, MCL1-BIM inh 57 (no result: Mcl1 Bid PPI, Bim-Mcl-1, Mcl1 Noxa PPI) | BCLXL inh confirm 62 | MCL1 BIM confirm 93
Cn1cc(S(=O)(=O)N2CCN(c3cccc(C(F)(F)F)c3)CC2)c(=O)n(C)c1=O	none
COc1cccc(=O)c2c(C)n(-c3cc(C)cc(C)c3)c(C)c12	none
CC1=Nc2cc(C(=O)N3CCCCC3)ccc2Sc2ccc(C)cc21	none (no result: Mcl1 Bid PPI, Bim-Mcl-1, Mcl1 Noxa PPI)
O=C(NCN1CCN(c2ccccc2)CC1)c1cnccn1	MCL1-BIM inh 140.1 (no result: Mcl1 Bid PPI, Bim-Mcl-1, Mcl1 Noxa PPI) | BCLXL inh confirm inactive | MCL1 BIM confirm inactive
CCc1ccc(NC(=O)Cn2cnc([N+](=O)[O-])c2)cc1	none (no result: Mcl1 Bid PPI, Bim-Mcl-1, Mcl1 Noxa PPI)
O=C(Cn1ncc(Cl)c(Cl)c1=O)Nc1ccc2c(c1)OCO2	none (no result: Mcl1 Bid PPI, Bim-Mcl-1, Mcl1 Noxa PPI)
COc1ccc(S(=O)(=O)/N=C2/NC(=O)/C(=C\c3ccco3)S2)cc1	MCL1-BIM inh 55 | BCLXL inh confirm inactive | MCL1 BIM confirm inactive
Cc1ccccc1N(CC(=O)O)S(C)(=O)=O	none
Cc1ccc(NS(=O)(=O)c2cc(NC(=O)c3cc(=O)[nH]c(=O)[nH]3)ccc2Cl)c(C)c1	none (no result: Bim-Mcl-1)
Oc1[nH]c2ccc(Br)cc2c1N=Nc1ccc(F)cc1	Bcl-xL primary 183, MCL1-BIM inh active, GLD-1 TGE inh 107 (no result: Mcl1 Bid PPI, Bim-Mcl-1, Mcl1 Noxa PPI) | BCLXL inh confirm 143 | MCL1 BIM confirm 198
Cc1cc2nc(-c3ccc(SCC(=O)NC(C)C)nc3)[nH]c2cc1C	none
CC(=O)c1ccc(NC(=O)CN2CCN(c3ncccn3)CC2)cc1	none
CCC(=O)N(C1=C(NC)C(=O)c2ccccc2C1=O)C(C)C	none
O=C(O)CC(NC(=O)c1ccc2c(c1)OCO2)c1cccc([N+](=O)[O-])c1 (stereo unspecified)	none
Cc1cc(=O)[nH]c(-n2[nH]c3c(c2=O)CCCC3)n1	Bcl-xL primary 67, MCL1-BIM inh 71, GLD-1 TGE inh 53 | BCLXL inh confirm 32 | MCL1 BIM confirm 40
Cc1cc(O)c(CN(C)C)c2c1C(=O)/C(=C/c1ccco1)O2	Bcl-xL primary 62, MCL1-BIM inh 61 (no result: Mcl1 Bid PPI, Bim-Mcl-1, Mcl1 Noxa PPI) | BCLXL inh confirm 78 | MCL1 BIM confirm 89
N#CC1=C(N)C(C#N)(C#N)C(c2cccnc2)C2CC(c3ccccc3)CC=C12 (stereo unspecified)	Bcl-xL primary 110, MCL1-BIM inh 135, GLD-1 TGE inh 103 | BCLXL inh confirm inactive | MCL1 BIM confirm inactive
O=C(N/N=C/c1ccncc1)c1cccc(N/N=C/c2ccncc2)c1	none
COc1ccc(C2=CC3=C(Br)C(=O)C(C)(OC(=O)c4ccco4)C(=O)C3=CO2)cc1 (stereo unspecified)	Bcl-xL primary 42, MCL1-BIM inh 54, Mcl1 Noxa PPI 63 (no result: Bim-Mcl-1) | BCLXL inh confirm 35 | MCL1 BIM confirm 76
O=C(COc1cccc(NC(=O)c2ccccc2)c1)c1ccc(F)cc1	none
C=CCc1cccc(/C=N/NC(=O)CNc2cccc3ccccc23)c1O	MCL1-BIM inh 47.3 | BCLXL inh confirm inactive | MCL1 BIM confirm 53.6
COC(=O)CCCC1=CC2=CC(=O)C(C)(OC(=O)c3cccs3)C(=O)C2=CN1c1ccc(OC)cc1 (stereo unspecified)	none (no result: Bim-Mcl-1)
Oc1ccc(C2=CSC3=NCCN23)cc1O	none (no result: Mcl1 Bid PPI, Bim-Mcl-1, Mcl1 Noxa PPI)
CCOc1cc(C2C3=C(CCCC3=O)N(C)C3=C2C(=O)CCC3)cc(Cl)c1O	MCL1-BIM inh 50 | BCLXL inh confirm inactive | MCL1 BIM confirm inactive
COc1ccc(NC(=O)c2cccn(CC=C(C)C)c2=O)cc1	none
